# Source: PubChem BioAssay
# The list is not random: actives were taken first. Their share in the collection is about 21%.
# Pf growth 96h: P. falciparum growth inhibition at 96 hours | AID 504834 | Potency, µM (highest dose often 28.7 µM), inactives show at the highest dose activity change, negative = inhibition, usual class: inhibitors | P. falciparum luciferase reporter growth, 96 h | 6.9% of 320,000 active; further: potency means the concentration at half of the fitted maximal effect; on the % scale 0 is the no-effect control and ±100 the full control effect
#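 Readout is luminescence from an integrated firefly luciferase in P. falciparum. Red cells, 2% hematocrit and 0.05% parasitemia final, were cultured with compound through two parasite generations (96 hours) at 37 C, 5% CO2.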
# CHX counter: counter-screen for Shiga toxin inhibitors: cycloheximide protein synthesis inhibition; cell reporter, cycloheximide protein synthesis inhibition counterscreen; max response, %; 12% of 300,000 active; in the data active means max response mostly above about 13%, no sharp cut-off; inactive means mostly below about 14%; further: read at 38.3 µM for the half of the compounds with a filed dose; 0% is about no effect
# HCV inh: inhibitors of hepatitis C virus infection. AID 651820. Potency, µM (titrated, usually from 41.8 µM), for the others: at the highest dose activity change, negative = inhibition, actives largely listed as inhibitors. Huh7.5.1 HCVcc-Cre infection, luciferase reporter, 44 h. 3.4% of 340,000 active; further: potency means the concentration at half of the fitted maximal effect; on the % scale 0 is the no-effect control and ±100 the full control effect
#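 Infectious HCV cell culture screen: compound-treated cells (1,000/well, pre-plated 4 h) are infected with HCVcc-Cre at roughly 0.5 moi and grown 44 h. Infection is quantified by luciferase signal after 15 min substrate incubation at room temperature.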
# Shiga toxin inh: Shiga toxin inhibition. 9.2% of 290,000 active. Vero cells, Shiga toxin protein synthesis inhibition reporter. inhibition, % at 38.7 µM. AID 2315; in the data active means inhibition mostly above about 28%, no sharp cut-off; inactive means mostly below about 43%; further: 0% is about no effect
# Pf growth 48h: P. falciparum growth inhibition at 48 hours (one generation); P. falciparum luciferase growth in erythrocytes, 48 h; 5.9% of 310,000 active; AID 504832; Potency, µM (highest dose often 28.7 µM), inactives show top-dose activity change, negative = inhibition, hits mostly inhibitors; further: potency means the concentration at half of the fitted maximal effect; on the % scale 0 is the no-effect control and ±100 the full control effect
#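 Here the parasites carry a stable luciferase gene and grow inside erythrocytes in Albumax-based RPMI medium with compound for one erythrocytic cycle. Activity is scored as loss of luminescent signal.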
# AMA1 RON2 block: AMA1-RON2 (P. falciparum) interaction inhibition | AID 720542 | 0.2% of 360,000 active | AlphaScreen AMA1-biotinylated RON2 peptide binding | Potency, µM (doses to about 58.2 µM), for inactives: at the top dose activity change, negative = inhibition, actives largely listed as inhibitors;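 further: potency means the concentration at half of the fitted maximal effect; 0% = vehicle wells and -100% = peptide control; nearly all actives have a fitted effect of over 45% in size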
#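 AMA1 (3D7) with his tag at 25 nM final met compounds first, then biotinylated RON2 peptide at 25 nM; detection used donor plus acceptor beads, 10 µg/mL apiece, read by AlphaScreen after 30 min at room temperature.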
# * = called active by the depositor; i = inactive; ? = inconclusive; . = no result shown; [ ] = remark or other dose. Unless noted, the call rests on the fitted dose curve; in most records, active means well fitted curve in the direction sought with a large enough effect; inconclusive means small, poorly fitted or top-dose-only effect, or another doubt; inactive means no such curve, though single readings can be large; an effect the other way counts as inactive or inconclusive.
SMILES,Pf growth 96h,CHX counter,HCV inh,Shiga toxin inh,Pf growth 48h,AMA1 RON2 block
CC(C)OC(=O)C(C)Oc1ccc(C(=O)NCCc2ccccc2)cc1 (centres undefined),9%,25*,11%,40*,64%,-1%
CC(=O)Cn1ncc(N2CCOCC2)c(Cl)c1=O,52%,7,4%,-4,39%,5%
CCOc1ccc(S(=O)(=O)N(CC(=O)NCc2ccncc2)c2ccc(C)cc2)cc1,?,-3,-16%,-3,-11%,7%
NC(=O)c1ccc(NC(=O)COC(=O)CNC(=O)c2sc3ccccc3c2Cl)cc1,?,.,-5%,.,-17%,0%
COC(=O)C(O)(c1ccc(NC(=O)c2cccs2)c(C)c1)C(F)(F)F (centres undefined),39%,-1,8%,3,12%,-17%
Cc1cc(C)nc(/N=C(\N)Nc2ccc(C(C)C)cc2)n1,12µM*,14*,11µM*,23,?,-20%
COc1cccc(S(=O)(=O)NCc2ccc(C(=O)N3CCN(Cc4ccccc4)CC3)cc2)c1,?,9,10µM*,-23,-18%,-11%
Cc1ccc2c(c1)-c1c(cnn1CC(=O)Nc1ccccc1N1CCN(C)CC1)CO2,-33%,-3,-28%,-4,10µM*,-5%
COc1ccc(-c2csc3ncnc(N4CCN(S(=O)(=O)c5ccc(C)cc5)CC4)c23)cc1,?,.,11µM*,.,12µM*,-5%
Cn1cnc(C(=O)NC2CCN(C(=O)OC(C)(C)C)CC2)c1C(=O)NC1CCN(C(=O)OC(C)(C)C)CC1,.,.,0%,.,.,0%
COC(=O)N1C(=O)[C@@](c2ccccc2)(C2CCCCC2)N1C(=O)OC,46%,11*,9%,13,39%,0%
O=C(CSc1nc2ccccc2c(=O)[nH]1)Nc1cccc([N+](=O)[O-])c1,1.2µM*,-2,-19%,14,-21%,2%
CC1ON=C(c2ccccn2)N(Cc2ccc3c(c2)OCO3)C1=O (centres undefined),.,.,.,.,.,-5%
Cc1cc(=O)[nH]c(N/N=C/c2sccc2C)n1,?,47*,11%,81*,139%,108%
CN1CCN(CC(=O)Nc2nc3ccccc3s2)CC1,0%,18*,-8%,26,30%,-28%
COc1ccccc1Nc1nc2ccc(C)cc2n2cnnc12,-1%,12,6.3µM*,11,2%,10%
CC1(C)CCC[C@@](C)([C@H]2CC[C@]3(C)[C@@H]2[C@H](O)CC2[C@@]4(C)CC[C@H](O)C(C)(C)[C@@H]4[C@@H](O)C[C@]23C)O1 (some centres undefined),.,-7,.,-25,.,.
c1ccc(-c2nnc(Cn3c4ccccc4c4nc5ccccc5nc43)o2)cc1,.,.,-2%,.,.,1%
COc1ccc(C(=O)N2CCN(c3nc(C4CC4)nc4sc(C)c(C)c34)CC2)cc1,-16%,-2,?,-12,12µM*,-15%
CCOc1ccccc1NC(=O)NNC(=O)CCc1ccc(OC)cc1,37%,-3,-2%,-10,-16%,46%
CCN1CCN(C(=O)c2ccc(CNS(=O)(=O)c3cccc(OC)c3)cc2)CC1,?,0,17%,-12,14%,3%
O=S(=O)(c1ccccc1)N1N=C(c2cccs2)CC1c1cccc(O)c1 (centres undefined),?,-2,5%,-8,-8%,0%
Cc1nc2ccccc2cc1OCc1ccc(Cl)cc1,14%,54*,7.1µM*,101*,3%,6%
Cc1ccc(-c2nc(Nc3ccc(N4CCOCC4)cc3)c3ccccc3n2)cc1,?,16,?,52*,13µM*,?
CCCCCCCCN1C(=O)[C@H](CC(=O)N2CCN(C(=O)OCC)CC2)C[C@@]2(C(=O)OC)CC(C)(C)CC=C12,.,.,.,.,.,-17%
CC12CCC(=O)N1C(C(=O)Nc1cccc(F)c1)CS2 (centres undefined),0%,-2,14%,-2,-3%,0%
CCOc1ccccc1C(=O)NCC(=O)N(C)Cc1ccccc1C,13µM*,-1,5%,-3,10µM*,0%
Fc1ccc(N/N=C2/CC(c3ccccc3)Oc3ccccc32)c(F)c1 (centres undefined),?,26*,24%,52*,?,-15%
COc1ccccc1-n1c(SCC(=O)Nc2nnc(C)s2)nc2c(c1=O)SCC2,12µM*,4,24%,18,0%,-7%
CCOC(=O)c1cnc(SC)nc1Sc1cc(Cl)ccc1Cl,10µM*,8,-2%,-23,?,17%
